Screening data: PubChem BioAssay, several laboratories
p97 ATPase inh: human p97 ATPase inhibition; recombinant p97 ATPase, Kinase-Glo ATP luminescence, 3 h; inhibition, % at 8 µM; 220,000 compounds, 0.42% hits; AID 1481; in the data active = inhibition above about 15%
Target sequence (P55072 whole entry, looked up): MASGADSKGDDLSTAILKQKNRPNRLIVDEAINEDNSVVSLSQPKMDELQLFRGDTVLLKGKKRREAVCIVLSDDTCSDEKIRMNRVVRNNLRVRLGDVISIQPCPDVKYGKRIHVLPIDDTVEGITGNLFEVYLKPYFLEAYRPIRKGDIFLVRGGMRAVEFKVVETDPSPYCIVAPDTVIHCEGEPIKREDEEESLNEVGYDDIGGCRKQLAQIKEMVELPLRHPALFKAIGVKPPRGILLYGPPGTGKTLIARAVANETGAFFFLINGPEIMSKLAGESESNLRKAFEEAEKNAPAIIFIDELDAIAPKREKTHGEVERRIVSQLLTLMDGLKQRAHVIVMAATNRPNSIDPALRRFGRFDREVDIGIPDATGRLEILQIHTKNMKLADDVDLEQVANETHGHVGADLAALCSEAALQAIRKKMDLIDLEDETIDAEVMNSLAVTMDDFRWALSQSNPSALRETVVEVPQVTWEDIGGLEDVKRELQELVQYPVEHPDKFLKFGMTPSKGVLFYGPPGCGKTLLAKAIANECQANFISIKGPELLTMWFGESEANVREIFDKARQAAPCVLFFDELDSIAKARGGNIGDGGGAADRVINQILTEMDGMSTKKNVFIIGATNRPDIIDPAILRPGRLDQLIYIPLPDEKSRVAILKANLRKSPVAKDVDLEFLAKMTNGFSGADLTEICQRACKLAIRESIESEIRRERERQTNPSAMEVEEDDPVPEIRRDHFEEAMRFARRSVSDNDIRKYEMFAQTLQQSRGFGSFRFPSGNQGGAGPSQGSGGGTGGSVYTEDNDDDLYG
HSV replic up: increases HSV replication in cells; HSV replication augmentation in cells, fold increase; maximum fold increase; 220,000 compounds, 0.005% hits; in the data active = maximum fold increase above about 1.5; inconclusive = no clear call, values can overlap the other calls; tested in PC3 cells
Hsp70 activator: switches on Hsp70 transcription; activation, % at 10 µM; HeLa Hsp70 promoter luciferase reporter, luminescence; scaled: vehicle 0, proteasome-inhibitor control 100%; AID 1203; 200,000 compounds, 0.04% hits;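 active = activation above the mean across all tested compounds plus 3 SD, cutoff set per campaign, cut at about 5.5% in these data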
Redox H2O2 prof: compounds producing H2O2 with reducing agent – biochemical, NIH compound library profiling, artefact control for MLSCN library redox annotation, primary screen; DTT-dependent redox cycling H2O2, phenol red/HRP absorbance; 100% = 100 µM peroxide control, 0% = buffer; activation, % at 10 µM; 200,000 compounds, 0.03% hits;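 active = activation of at least 50% relative to the plate's high and low controls in the primary single-dose screen; inactive = activation below 50%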;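 also: compound incubated with DTT at 0.8 mM final as the reducing agent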
Wee1 stabilizer: inhibitors of human Wee1 degradation; P30291; HeLa Luc-Wee1K328M stability, luciferase luminescence; 100% = proteasome inhibitor MG132 effect; reporter increase, % at 5 µM; 220,000 compounds, 1.2% hits;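 active = activation above the mean of all tested compounds plus 3 SD, set per screening run, cut at about 8.8% in these data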;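 also: cells exposed to compound for 20 h before luminescence read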
p97 inh conf: human p97 ATPase inhibition, confirmation | inhibition, % at 8 µM | recombinant p97 ATPase, Kinase-Glo ATP luminescence | shares compounds with p97 ATPase inh | 760 compounds, 44% hits | AID 1517;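 active = percent inhibition of p97 ATPase above a set limit, the primary screen's mean plus 3 SD, cut at about 15% in these data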
Hits are given with their value; . = inactive; ? = inconclusive; / = no result shown. A selection: hits, their analogues and other compounds. The true share with any hit is near 1.6%.

SMILES | p97 ATPase inh | HSV replic up | Hsp70 activator | Redox H2O2 prof | Wee1 stabilizer | p97 inh conf
Cn1ccnc1Sc1nc2ccccc2nc1NS(=O)(=O)c1ccccc1 | . | . | . | . | . | /
O=C(CC1CCCC1)Nc1ccc2c(c1)CCC2 | 46 | . | . | . | . | .
CN(C)CCNC(=O)COc1ccc(Cl)cc1Cl | . | . | . | . | . | /
NC(=O)c1sc2nc(-c3ccco3)ccc2c1N | 24 | . | . | . | . | .
CSC1=C(C#N)C(=O)NC(c2ccc(Cl)cc2)S1 (configuration not stated) | 18 | . | / | / | . | 31
Cc1ccc(Cn2c(C3CCCN3c3nc(-c4ccc(F)cc4)cs3)nc3cc(C(F)(F)F)ccc32)cc1 (configuration not stated) | / | . | / | / | / | /
COc1ccc(/C=N/N(C)c2cc(=O)n(C)c(=O)[nH]2)cc1OC | 18 | . | . | . | . | .
Cn1c(-c2ccccc2)cnc1SCc1nc2ccccc2c(=O)[nH]1 | . | . | . | . | . | /
O=C(Nc1ccc(Nc2ccncc2)cc1)c1ccc(Nc2ccnc3ccc([N+](=O)[O-])cc23)cc1 | 34 | . | / | / | . | 24
CSc1nsc2nc(=O)c(/C=C3\C(C)=Nc4ccccc43)c(N)n12 | 21 | . | . | . | . | 38
COc1ccc(NC(C)=O)cc1S(=O)(=O)NC(Cc1ccccc1)C(=O)O (configuration not stated) | . | . | / | / | . | /
C#CCNC(=O)/C=C/c1ccc(C)cc1 | . | . | . | . | . | /
Cc1[nH]c2ccccc2c1/C=N/NC(=O)Nc1ccccc1 | . | . | . | . | . | /
O=C1Cc2ccccc2C(c2ccccc2)N1 (configuration not stated) | . | . | . | . | . | /
CCOc1ccc(-c2cc(N3C(=O)Nc4ccccc4N3O)n[nH]2)cc1 | 17 | . | . | . | . | .
Cc1[nH]c2ccccc2c1/C=N/NC(=O)c1cc(-c2ccccc2)n[nH]1 | 21 | . | / | / | . | 17
O=[N+]([O-])c1cc(-c2cnc3ccccc3n2)ccc1Oc1ccc(Br)cc1 | . | . | . | . | . | /
CC(C)=CCCC(C)CN(C)CCc1ccccn1 (configuration not stated) | . | . | . | . | . | /
N#CC1=C(SCC(=O)Nc2ccc(C(=O)O)cc2)NC(=O)CC1c1ccco1 (configuration not stated) | 17 | . | / | / | . | .
O=C(Nc1ccc2nc(-c3cccs3)[nH]c2c1)c1cccs1 | 15 | . | . | . | . | 19
COc1cccc(-c2nc(-c3ccccn3)no2)c1OC | . | . | . | . | . | /
O=C(N/N=C/c1coc2ccccc2c1=O)c1cc(O)cc(O)c1 | 30 | . | . | . | . | 33
Cc1ccc(/C=C2/SC(=O)NC2=S)o1 | 26 | . | . | . | . | .
Nc1ccc(Sc2ccc([N+](=O)[O-])cc2)cc1 | . | . | . | . | . | /
COc1ccccc1-c1c(C)nn2c(N3CCCCCC3)cc(C)nc12 | . | . | . | . | . | /
SMILES | p97 ATPase inh | HSV replic up | Hsp70 activator | Redox H2O2 prof | Wee1 stabilizer | p97 inh conf
COc1ccc(NC(=O)C2CCCN(S(=O)(=O)c3cccc4nonc34)C2)cc1OC (configuration not stated) | . | . | . | . | . | /
O=C1/C(=C/C=C/c2ccco2)SC(=S)N1NS(=O)(=O)c1ccccc1 | 16 | . | / | / | . | .
c1cncc(-c2nc(NCc3ccc4c(c3)OCO4)c3ccccc3n2)c1 | 17 | . | / | / | . | 21
COc1ccc(C2c3ccc(O)cc3Oc3ncn(CCN4CCOCC4)c(=N)c32)cc1OC (configuration not stated) | . | . | / | / | . | /
O=C(N/N=C/c1ccccc1Cl)c1nc2ccc([N+](=O)[O-])cc2c(=O)[nH]1 | . | . | . | . | . | /
O=C(CCCN1C(=O)/C(=C/c2ccco2)SC1=S)Nc1ccccc1C(=O)O | 22 | . | / | / | . | .
COc1ccc(N(/N=C2\Sc3ccccc3C2=O)C(C)=O)cc1 | 22 | . | . | . | . | 21
CC(C)Nc1ccc(Nc2ccnc3cc4ccccc4cc23)cc1 | 29 | . | / | / | . | 33
CC1CCN(CC(=O)NC(=O)NCc2ccccc2)CC1 | . | . | . | . | . | /
Cc1ccc(-n2ncc3c(=O)n(CC(=O)Nc4cccc(Cl)c4)cnc32)cc1C | . | ? | . | . | . | /
CCC(CNc1cc(OC)cc2cccnc12)NC1CCCCC1 (configuration not stated) | 24 | . | / | / | . | .
Cc1c(C(=O)c2no[n+]([O-])c2C(=O)c2cnn(C)c2C)cnn1C | 34 | . | . | . | . | 36
O=C(NNC(=S)NC(=O)c1cccnc1)c1ccc(F)cc1 | 15 | . | / | / | . | .
O=C(N/N=C/c1c[nH]c2ccc(Br)cc12)c1ccc2c(c1)OCO2 | 16 | . | . | . | . | .
Cc1ccc(Cn2c(C(=O)O)cc3sccc32)cc1 | . | . | . | . | . | /
Cn1c(C(=O)NCc2ccccn2)cc2c(=O)n(C)c3ccccc3c21 | 25 | . | . | . | . | .
Cc1n[nH]c(=O)nc1NCCc1ccccc1 | . | . | . | . | . | /
O=C(Nc1ccccc1OC(F)F)c1ccccc1 | 16 | . | . | . | . | .
COc1ccc2c(c1)CC(=O)NC=C2 | . | . | . | . | . | /
Cc1c(N=C2C=C(Br)C(=O)C(Br)=C2)c(=O)n(-c2ccccc2)n1C | 27 | . | . | . | . | .
CCC12CN3CCN(CC(C3)/C1=N\NC(=O)c1ccc(C(C)(C)C)cc1)C2 | 21 | . | . | . | . | .
CCC1=NC(c2ccccc2)N(O)C1(C)C (configuration not stated) | . | . | . | . | . | /
CN(C)C(=O)Cn1c(SCC(=O)Nc2ccc3c(c2)OCO3)nc2ccccc21 | . | . | . | . | . | /
C/C(=N\NC(=O)c1cccc(F)c1)c1ccc(Br)s1 | 19 | . | . | . | . | .
Cc1[nH]c2ccccc2c1/C=N/Nc1cccc(C(=O)O)c1 | 18 | . | / | / | . | 19
SMILES | p97 ATPase inh | HSV replic up | Hsp70 activator | Redox H2O2 prof | Wee1 stabilizer | p97 inh conf
O=C(CCc1ccccc1)NC(c1cccs1)c1cc(Cl)c2cccnc2c1O (configuration not stated) | 19 | . | . | . | . | .
N#Cc1ccc(C23CC4(C2)[C@H](CN(P(=O)(c2ccccc2)c2ccccc2)[C@@H]4c2ccccc2)C3c2ccc(Cl)nc2)cc1 (some centres not stated) | / | . | / | / | / | /
Cc1occc1-c1nnc(SCC(=O)c2c[nH]c3ccccc23)n1C | 18 | . | . | . | . | 29
N=C1/C(=C\c2ccc(SCc3ccco3)o2)C(=O)N=C2SC=NN12 | 18 | ? | . | . | . | 16
COC(=O)c1nnn(Cc2ccccc2)c1N | . | . | . | . | . | /
Cn1c2ccccc2c(=O)c2c(=O)n(Cc3ccco3)c(-c3ccc(Cl)cc3Cl)nc21 | 33 | . | / | / | . | 24
Cc1occc1-c1nnc(SCC(=O)c2ccc(Cl)cc2)n1C | . | . | . | . | . | /
